Calls of active or inactive are those of the source. The call rests on the fitted dose curve; in most records, active means well fitted cell-killing curve with a large enough effect; inconclusive means small, poorly fitted or top-dose-only effect, or effect the other way; inactive means flat fitted curve, though single readings scatter.
Test: MultiTox-Fluor Cytotoxicity Assay - LYMP1-003 - Dead Cells (AID 961); further: nearly all actives have a fitted effect of over 70% in size
Settings: LYMP1-003 lymphoblastoid cells, dead-cell protease fluorescence; series mostly up to 92.2 µM
Description: NIH Chemical Genomics Center [NCGC]
NIH Molecular Libraries Screening Centers Network [MLSCN]
National Institutes of Environmental Health Sciences [NIEHS]
National Toxicology Program [NTP]
We have developed a 1536-well cell-based assay for quantitative high throughput screening (qHTS) against a number of cell lines to determine in vitro cytotoxicity of small molecules. This particular assay uses a human lymphoblastoid cell line (LYMP1-003) purchased from Coriell Institute.
NCGC Assay Protocol Summary:
The MultiTox-Fluor Cytotoxicity Assay (Promega) is a homogeneous method to simultaneously measure the relative number of live and dead cells in culture by detecting changes in cell membrane integrity. There are two fluorogenic peptide substrates in the assay reagent. Viable cells are determined when the cell-permeant substrate (GF-AFC) enters the cell and is cleaved by protease from live cells resulting in liberated fluorophore. This live-cell protease activity restricted to viable cells is proportional to cell number. The dead cells are determined by using fluorogenic cell-impermeant peptide substrate (bis-AAF-R110) which cleaved by dead cell proteases leaking from damaged cell membrane.
Using the MultiTox-Fluor Cytotoxicity Assay, the relative number of dead cells was measured in the lymphoblastoid cell line with complete culture medium following compound treatment for 16 hours. The assay was performed in opaque black Kalypsys 1536-well plates. In the screen, tetraoctylammonium bromide was used as positive control. Library compounds were measured for their ability to cause acute toxicity in the cell line, as reflected by an increase in dead cell protease activity, in a concentration-dependent manner. Data were normalized to the controls for basal activity (DMSO only) and 100% stimulation (15 uM tetraoctylammonium bromide). AC50 values were determined from concentration-response data modeled with the standard Hill equation.
qHTS protocol for MultiTox-Fluor Cytotoxicity assay
[Step] [Parameter] [Value] [Description]
1. Reagent; 5 uL; 2500 lymphoblastoid cells/well
2. Time; 5 hr; 37 C incubation
4. Controls; 23 nL; Tetraoctylammonium bromide 6.4pM to 92 uM
5. Time; 16 hr; 37 C incubation
6. Reagent; 5 uL; MuliTox-Fluor Assay reagent
7. Time; 60 min; Room Temperature
8. Detection; dead-cell fluorescence (Ex/Em=485/520); EnVision plate reader
Keywords: cytotoxicity, lymphoblastoid cell line, fluorescence, NTPHTS, NTPHTS_NCGC, NIEHS, EPA, DSSTox, MLSMR, MLSCN, NIH Roadmap, qHTS, NCGC

With CC(C)NCC(O)c1ccc(O)c(O)c1 (stereo not given) as the compound, how does the outcome read?
Its outcome is “inactive”.

Which outcome does the source give for NS(=O)(=O)c1cc2c(cc1Cl)NCNS2(=O)=O here?
Its outcome is “inactive”.

Which outcome does the source give for O=c1[nH]cc(F)c(=O)[nH]1 here?
Its outcome is “inactive”.

For COc1ccc2c(c1)c(CC(=O)O)c(C)n2C(=O)c1ccc(Cl)cc1, which outcome is on record?
Its outcome is “inactive”.

For Cc1cn([C@H]2C[C@H](N=[N+]=[N-])[C@@H](CO)O2)c(=O)[nH]c1=O, which outcome is on record?
Its outcome is “inactive”.

Which outcome does the source give for Cc1cn([C@H]2C=C[C@@H](CO)O2)c(=O)[nH]c1=O here?
Its outcome is “inactive”.

For O=c1c(-c2ccc(O)cc2)coc2cc(O)cc(O)c12, which outcome is on record?
Its outcome is “inactive”.

With N[C@@H](Cc1c[nH]c2ccc(O)cc12)C(=O)O as the compound, how does the outcome read?
Its outcome is “inactive”.

With Nc1c2c(nc3ccccc13)CCCC2 as the compound, how does the outcome read?
The outcome was “inactive”.

Which outcome does the source give for Clc1ccc(C(c2ccccc2Cl)C(Cl)Cl)cc1 (stereo not given) here?
Its outcome is “inactive”.

For NCCS(=O)(=O)O, which outcome is on record?
The outcome was “inactive”.

Which outcome does the source give for Nc1ccn([C@H]2CC[C@@H](CO)O2)c(=O)n1 here?
The outcome was “inactive”.

With CC(COc1ccccc1)N(CCCl)Cc1ccccc1 (stereo not given) as the compound, how does the outcome read?
The outcome was “inactive”.

Which outcome does the source give for CC(C)C(=O)Nc1ccc([N+](=O)[O-])c(C(F)(F)F)c1 here?
Its outcome is “inactive”.

For COc1ccc2[nH]cc(CCNC(C)=O)c2c1, which outcome is on record?
The outcome was “inactive”.

For Cc1ccc(-c2cc(C(F)(F)F)nn2-c2ccc(S(N)(=O)=O)cc2)cc1, which outcome is on record?
The outcome was “inactive”.

Which outcome does the source give for COc1ccc(CCN(C)CCCC(C#N)(c2ccc(OC)c(OC)c2)C(C)C)cc1OC (stereo not given) here?
Its outcome is “inactive”.

With Cn1c(=O)c2c(ncn2C)n(C)c1=O as the compound, how does the outcome read?
The outcome was “inactive”.

Which outcome does the source give for CCC1(c2ccccc2)C(=O)NCNC1=O here?
Its outcome is “inactive”.

For Cn1c(=O)c2[nH]cnc2n(C)c1=O, which outcome is on record?
Its outcome is “inactive”.
